# Reference: PubChem BioAssay AID1347418 (Sanford-Burnham Center for Chemical Genomics, 2020)
# The campaign covered roughly 1,300 compounds. About 750 (58%) were called active. The list shows a part of the results.
# Target: Sulfhydryl oxidase 1 (Homo sapiens) (UniProt O00391)
# Experiment: inhibition of human sulfhydryl oxidase QSOX1 – biochemical, ROS-Glo H2O2 luminescence, HTS, primary screen (AID 1347418)
# Conditions: recombinant QSOX1, ROS-Glo H2O2 luminescence, at 12.5 µM, hits give high values; active = any value above zero unless noted
# Chain of Sulfhydryl oxidase 1 (Homo sapiens) (O00391 whole entry, looked up): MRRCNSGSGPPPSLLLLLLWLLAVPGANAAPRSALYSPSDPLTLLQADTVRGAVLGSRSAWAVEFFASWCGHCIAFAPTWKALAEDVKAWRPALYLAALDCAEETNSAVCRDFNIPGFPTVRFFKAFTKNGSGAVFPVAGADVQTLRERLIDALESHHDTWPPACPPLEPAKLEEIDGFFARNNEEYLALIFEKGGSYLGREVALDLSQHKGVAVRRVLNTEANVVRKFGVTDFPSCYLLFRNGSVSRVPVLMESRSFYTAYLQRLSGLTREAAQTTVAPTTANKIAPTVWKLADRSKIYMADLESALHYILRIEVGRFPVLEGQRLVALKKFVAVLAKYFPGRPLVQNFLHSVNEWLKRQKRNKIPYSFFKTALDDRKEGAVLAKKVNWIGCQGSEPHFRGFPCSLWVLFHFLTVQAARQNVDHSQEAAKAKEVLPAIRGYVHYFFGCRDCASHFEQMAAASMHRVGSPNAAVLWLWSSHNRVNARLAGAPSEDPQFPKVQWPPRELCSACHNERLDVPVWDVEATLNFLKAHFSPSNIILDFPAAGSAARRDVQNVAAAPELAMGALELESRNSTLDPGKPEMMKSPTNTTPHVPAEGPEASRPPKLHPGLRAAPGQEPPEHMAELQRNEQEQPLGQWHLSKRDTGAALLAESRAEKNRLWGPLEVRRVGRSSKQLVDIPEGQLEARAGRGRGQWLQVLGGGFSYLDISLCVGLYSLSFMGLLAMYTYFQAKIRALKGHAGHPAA
row,SMILES,inhibition
1,Cc1ncsc1CCCl,4.8% (active)
2,NC(CCCCCP(=O)(O)O)C(=O)O (stereo not given),-4.6% (inactive)
3,c1ccc2c(N3CCNCC3)cccc2c1,2.2% (active)
4,CCCC(C)(COC(N)=O)COC(=O)NC(C)C (stereo not given),1.5% [setting not given] (active)
5,COc1ccccc1N1CCNCC1,-0.9% [setting not given] (inactive)
6,CC(N)Cc1c[nH]c2ccc(O)cc12 (stereo not given),20.8% [setting not given] (active)
7,CCCN(CCC)C1CCc2ccc(O)cc2C1 (stereo not given),3.7% (active)
8,NCCc1c[nH]c2ccccc12,5.9% [setting not given] (active)
9,COc1ccc(OC)c(C(O)C(C)N)c1 (stereo not given),-1.4% [setting not given] (inactive)
10,COC[C@H]1OC(=O)c2coc3c2[C@@]1(C)C1=C(C3=O)C2CCC(=O)[C@@]2(C)C[C@H]1OC(C)=O (stereo not given in full),6% (active)
11,O=C(Cc1ccc(Cl)c(Cl)c1)N1CCCCC1CN1CCCC1 (stereo not given),-1.7% (inactive)
12,c1ccc(C2CC2)c(OCC2=NCCN2)c1,-2% (inactive)
13,CCN(CCCl)Cc1ccccc1Br,1.5% (active)
14,CCNC(=O)[C@H]1O[C@@H](n2cnc3c(N)ncnc32)C(O)[C@H]1O (stereo not given in full),3.3% (active)
15,CCCn1c(=O)c2[nH]c(C3CCCC3)nc2n(CCCOC(=O)c2ccc(S(=O)(=O)F)cc2)c1=O,-1.3% (inactive)
16,Cc1cccc(C)c1NC1=NCCCS1,0.2% [setting not given] (active)
17,C#CCN[C@H](C)Cc1ccccc1,4.3% [setting not given] (active)
18,CC(O)(CS(=O)(=O)c1ccc(F)cc1)C(=O)Nc1ccc(C#N)c(C(F)(F)F)c1 (stereo not given),-1.2% [setting not given] (inactive)
19,COC(=O)C1=CCCN(C)C1,0.8% [setting not given] (active)
20,C=CCN1CC[C@]23c4c5ccc(O)c4O[C@@H]2/C(=N/N=C2\CC[C@@]4(O)C6Cc7ccc(O)c8c7[C@@]4(CCN6CC=C)[C@@H]2O8)CC[C@@]3(O)C1C5,1.8% (active)

row,SMILES,inhibition
1,C[C@]12N[C@H](Cc3ccccc31)c1ccccc12,2.8% [setting not given] (active)
2,CCCCCCC(C)(C)c1ccc([C@@H]2C[C@H](O)CC[C@H]2CCCO)c(O)c1,5.1% [setting not given] (active)
3,CC(C)N(CCC(C(N)=O)(c1ccccc1)c1ccccn1)C(C)C (stereo not given),6.1% [setting not given] (active)
4,CC[C@@]1(O)C(=O)OCc2c1cc1n(c2=O)Cc2cc3ccccc3nc2-1,6.2% [setting not given] (active)
5,Cc1[nH]c2ccc(O)cc2c1CCN,16.3% [setting not given] (active)
6,CC[C@@H](CO)NC(=O)[C@@H]1C=C2c3cccc4c3c(cn4C)C[C@H]2N(C)C1,1.6% [setting not given] (active)
7,COc1ccc2c(c1)[C@@]13CCCC[C@H]1[C@@H](C2)NCC3,1.4% [setting not given] (active)
8,C[C@]12CCC3C(CC[C@H]4C[C@H](O)CC[C@]34C)C1CC[C@@H]2C(=O)CO (stereo not given in full),-1.5% (inactive)
9,CC(C)NC(C)Cc1ccc(I)cc1 (stereo not given),5.2% [setting not given] (active)
10,C=CCN1CCc2cccc3c2[C@H]1Cc1ccc(O)c(O)c1-3,23.6% (active)
11,NCC(O)c1ccc(O)cc1 (stereo not given),6.8% [setting not given] (active)
12,NNC(=O)c1ccc(O)cc1,-1% (inactive)
13,COC(=O)[C@@H](N)CCCN=C(N)N[N+](=O)[O-],2.4% (active)
14,NCC(CP(=O)(O)O)c1ccc(Cl)cc1 (stereo not given),0.1% (active)
15,O=C(N[C@H]1CN2CCC1CC2)c1ccc(Cl)cc1,0.7% (active)
16,C[C@H](N)Cc1cccc(C(F)(F)F)c1,1.6% [setting not given] (active)
17,O=[N+]([O-])c1cc(O)c(O)c([N+](=O)[O-])c1,13% (active)
18,CNCCc1c[nH]c2ccc(O)cc12,9.6% [setting not given] (active)
19,CNCC(O)c1ccc(O)cc1 (stereo not given),2.1% [setting not given] (active)
20,C=CCN1CCC23c4c5ccc(O)c4O[C@H]2C(=O)CC[C@@]3(O)C1C5 (stereo not given in full),3.2% [setting not given] (active)

row,SMILES,inhibition
1,CN(N=O)c1ccc(O)c(O)c1,5.2% (active)
2,NC(N)=NOCC[C@H](N)C(=O)O,4% [setting not given] (active)
3,CCCN(CCC)[C@H]1CCc2c(F)ccc(O)c2C1,-4.8% (inactive)
4,O=C(O)CCCc1ccc(N(CCCl)CCCl)cc1,4.4% [setting not given] (active)
5,NC(CCP(=O)(O)O)C(=O)O (stereo not given),2.8% (active)
6,O=C(O)CC[N+](=O)[O-],-3.4% [setting not given] (inactive)
7,CC(=O)NBr,-4.9% (inactive)
8,O=S1(=O)N(CCN2CC=C(c3c[nH]c4cc(F)ccc34)CC2)c2cccc3c2N1CCC3,4.2% (active)
9,C[C@H](Cc1ccc2c(c1)OC(C(=O)O)(C(=O)O)O2)NC[C@H](O)c1cccc(Cl)c1,-1.8% (inactive)
10,CCn1cnc2c(Nc3cccc(Cl)c3)nc(N[C@@H]3CCCC[C@@H]3N)nc21,0.3% (active)
11,C/C=C(/C)C(=O)O[C@H]1C(C)=C2[C@H]([C@@H]1OC(=O)CCCCCCC)[C@@](C)(OC(C)=O)C[C@H](OC(=O)CCC)[C@@]1(O)[C@H]2OC(=O)[C@@]1(C)O,-0.7% (inactive)
12,Clc1cnc(Oc2ccc(Oc3ncc(Cl)cc3Cl)cc2)c(Cl)c1,-1.5% [setting not given] (inactive)
13,CC(C)NP(=O)(NC(C)C)OP(=O)(NC(C)C)NC(C)C,10.1% (active)
14,CN1C[C@H](CNC(=O)OCc2ccccc2)C[C@@H]2c3cccc4c3c(cn4C)C[C@H]21,10.7% [setting not given] (active)
15,CCS(=O)(=O)Nc1cccc(C(=C2CCCCC2)c2cnc[nH]2)c1,1.9% (active)
16,CC(Cc1ccc(OCC(=O)O)cc1)NCC(O)c1cccc(Cl)c1 (stereo not given),-3.3% (inactive)
17,COC(=O)N1CCN(C(=O)Cc2ccc(Cl)c(Cl)c2)C(CN2CCCC2)C1 (stereo not given),-0.5% (inactive)
18,COc1ccc2c(c1)C13CCCCC1C(C2)N(C)CC3 (stereo not given),-2.3% [setting not given] (inactive)
19,C#CCOC(=O)C1=CCCN(C)C1,-6.3% (inactive)
20,N[C@@H](CCl)C(=O)O,-3.4% (inactive)
